The labels stand for the following.
B1: ENSMUSG00000029636.13|Wasf3 (ssRNA)
RNA: GGGAGUUCUACAGUCCGACGAUCGCUUCGAUAUCCGCAUGCUAGUUUGAUGAGAAUGACUGGUCUGACUGAGGCACAAGGGCCAGGCGACCAGUGGACAGCCAGGGCCCCAUAUGCAAGUGUGUUAGGAGCUCCUGUGCUCUCUGCACCCUCACAGUGGUAUUUCCCUGUAGCUUUAGUCCCUUUUGUAUUAACAGUGUGAUUUGCUUCUGCACAUCCUUCUGGAUUUGUUGAGUAUUUACUGUGUAAUACUUAAGUGCCACAGAACACAGCACACCGUGCUGCACACCAGGAAACUCGCAGUCUCUUGCGGUCGCACUAGUGUGGAAUUCUCGGGUGUCAAGG
B2: ENSMUSG00000061578.1299|Ksr2 (ssRNA)
RNA: GGGAGUUCUACAGUCCGACGAUCGCUUCGAUAUCCGCAUGCUACGUGUUGCUGGGUCCCAGGGGAUUGGCUGUAGUUAAUUAAAAGCACCUGUCUCUGUCAUCUCUGCACCCAACUGAAUCUCCCACCCUCAAGUGUACCUCUCAGGAUAUCCCCAGGCACACGAAGAUGGAAUGGAAAGCCAGUGGGUAUCUCCCACCCACUUAGAUGCUGAUGGCCUGGGACUAUAAACAGGGACAGUUGGGUCUCCUAAGGAAUAGCUUCCAGGUCCAGGAUGCUGGCAUCUCCCAGAGAGAACUCCAUCCUCUUGCGGUCGCACUAGUGUGGAAUUCUCGGGUGUCAAGG
B3: ENSMUSG00000090935.112|Synj2bp (ssRNA)
RNA: GGGAGUUCUACAGUCCGACGAUCGCUUCGAUAUCCGCAUGCUAGUUCCUGUAGCUAUGGUGCUGCUACCAGUGUUUGCCCUCACCAUGGUAGCAGUUUGGGCCUUCGUGAGAUACCGAAAGCAGCUUUGAAAUGCUUGCUGUCUUCCAGUGUGUCCAAUGAACUCUCUCUCUCACUCACCAUCUCUGACAUCCUCCCAUAUUCUUUCUCCUCCACAUAGCCAAUACAAGAUUUAAAGUGACUGCUUAUCACCCAAAACCCUGCUAUUCAAAAUCUCCUAUUCUAAUGGAAGAGUACAGGGGUUCUCUUGCGGUCGCACUAGUGUGGAAUUCUCGGGUGUCAAGG
B4: ENSMUSG00000034801.219|Sos2|230:238 (ssRNA)
RNA: GGGAGUUCUACAGUCCGACGAUCGCUUCGAUAUCCGCAUGCUAUCUGCUAUUUGACUAAUUUGUAAGUCUGGAACAAAAGUGUCUUAUGGCAUAAGAACCAACUGCCAUUGUCAAACCUAUUAACUGUCUUUAAUCUCGUGUUAACUGAAAUUUUUGAAAAGUUUUUCCAGAUUAGUAAUAUUUAAACAGAAAAUACUUUAAAAAGCUUUAUUAAAUUUUUUAAUCAGGAUAAAGCUUUGCCAUUUGGAUACUAUCAUUCAAAGUGAUCAAGCAUACAUACUUAUGCUGAUAGUGCAGUAGCACUCUUGCGGUCGCACUAGUGUGGAAUUCUCGGGUGUCAAGG
B5: ENSMUSG00000028439.106|Fam219a|156:160 (ssRNA)
RNA: GGGAGUUCUACAGUCCGACGAUCGCUUCGAUAUCCGCAUGCUACCCUCAUCUCCAGAUGGGAAGCCUGGCAGCGCUGUCCAAAGGGAUACUGUCUCUCCAUUAGAUAACUCCUUCCACUGUCUCCCUCCCCCGCUUUCUUACUUUCUGAGGGUUGGGAAGGUAAGAUGGGCCUUAGAGAGAAGCCAGGUUUGGGGAUGCAUACACCUGUUCUCACCGGUCUCUAACCAGUGCAUCUGUCUCUCUGCCUCAUCCCCACACCGCCCUGCCACCCCCAGUCUUCUGUCUAUUGGUUCCAGGCUGGACUCUUGCGGUCGCACUAGUGUGGAAUUCUCGGGUGUCAAGG
B6: ENSMUSG00000061578.55|Ksr2 (ssRNA)
RNA: GGGAGUUCUACAGUCCGACGAUCGCUUCGAUAUCCGCAUGCUACACGCUGGACCAGUGUGUGCGCAUGUGUCUACACAUGGACAGGGCCAACUGCUAUCCUUCUGCCUGGACGAGCCAGCUGUGGAGUGUCCCAGCUGUGCUAUCCUGGAACACAGAACCAGGAUGGAACCAGAAACAAUACACCUGCUCCGUUGUCAAGGCUUCUAGGCCAAGGUCAGGGUAGGGAGGUGGGGUGGGUUAAACUUGCAAACAUCUGAUUUUAGAGGUCCCAUUCCAAGAUGGAAGUCACCGGUUGCCGCUGACUCUUGCGGUCGCACUAGUGUGGAAUUCUCGGGUGUCAAGG
B7: ENSMUSG00000031028.274|Tub (ssRNA)
RNA: GGGAGUUCUACAGUCCGACGAUCGCUUCGAUAUCCGCAUGCUAAAAAAGUAGAGUCAUGUAGAGUCAUGCUUUGAAUAUGUGGGUCAUGCUUUAGAUAUGAAGAGGCUAUGCAGGUAAGGAGGCUGGAUUGAUGUAAAUGGAAGUAGUACUUUAAGAAAGCUCUAGAUUUCCCAGGUUGGACACUCGACGAAAGGCACACCUGCUGCAGCAGGUUCUGACACACCUGAGCCAUACAUUGCCAUCAGAGAACCCUCAGCGAGGUAGCCUUUGUUUACAGUCUAGUUUCUAGAGGGCAGUAGGACCUCUUGCGGUCGCACUAGUGUGGAAUUCUCGGGUGUCAAGG
B8: ENSMUSG00000031028.129|Tub|126:130;202:207 (ssRNA)
RNA: GGGAGUUCUACAGUCCGACGAUCGCUUCGAUAUCCGCAUGCUACCAAAUAUCUGAGUGGAUGGGGAUGAUAGGAGUCAUCCAGUAGACUCCCUACAUCAGGGCUCUCAGCAGCCCCAGCACAACACCUAUGACACACACACAGGAUCUAGGUCACCAUUCAAGUAAUGCAUACCUUCAGGAAGAAUGUCCUCUCUGGGAAGACUCAGCUCCCAUUAUUGCCAGCAUGCCAUGAUCAGUGAGGGCACACACCCAUGCUUAGGGGGAUGGCGCAGGGUGAGGGGAGCAGAGGAUAUUUUAGGGCCCUCUUGCGGUCGCACUAGUGUGGAAUUCUCGGGUGUCAAGG
B9: ENSMUSG00000004113.208|Cacna1b|46:50;236:240 (ssRNA)
RNA: GGGAGUUCUACAGUCCGACGAUCGCUUCGAUAUCCGCAUGCUACAUCGGGUGGAUUGGGUGGGAGCUGCUCAGAGCAGCACGGGGGCUACACACUUAGGGACAUUGACAGUGUCCAUCAGCAUGUCAGAGAAGCAGCUGUAGUGCCCGUGUUUCUCCCUGAGUCAUGGGUUCUGAAGAAGCCAGAGCGGCACAAUGCGUGCUUGCAUGAGGCACUUUCAGCCUUUUUAAAUCUGACUCUCAGGGAUGGGAUGCCUGCCAAGUAGGGUGUAAUCUCUGUACACAUUUUAAAACAACAACAACAACUCUUGCGGUCGCACUAGUGUGGAAUUCUCGGGUGUCAAGG
B10: ENSMUSG00000022095.101|Fam160b2 (ssRNA)
RNA: GGGAGUUCUACAGUCCGACGAUCGCUUCGAUAUCCGCAUGCUAUGCUCUACCCUCCUGGAGGCUGUUGCAAAAUUCCCAACUGCCUCCUGGCAGAGGCCCAAAGUAUGCUCUGCGCCCAGGCGGGGGCAGCUGCUAACAAGAGCCCUGGCGCAGCUGCAGCCAGGGCAGGCGAGAGCCUUGGAGCUGGGUGCCAGGCUCCAGCUCCAGCUCCAGCUGGUUCCUCUCUGGCGCCUUCUGAACCCGUCUCAGCAAGUCCGAAACACCUGGGCAGAGAGGUCAUUGACCAGGGAUGGGGGCCCUUGCUCUUGCGGUCGCACUAGUGUGGAAUUCUCGGGUGUCAAGG
B11: ENSMUSG00000028439.160|Fam219a (ssRNA)
RNA: GGGAGUUCUACAGUCCGACGAUCGCUUCGAUAUCCGCAUGCUACCAGGCUUCCAGAAAGGCUCUUCAAGAGCAAGCUUAAGGAAAUACAGUGAGCCAAGUGGCUGUAUGAUAUGGUAUGGUAUGGUAUGGUAUGGUAUGGUAUGGUAUGCACAUGUGUGUGCAUGUGUGUGUGCCUGUGUGUGUGCGUGUGCGUGUGUGUAUGUGUGUGCGUGUGUGUGUGUGUGUGUUGUACCCGAGUGUGUGUUGAGCCUAUCUGUCCAGGGAACCAGAUUGGUGUCCGAGAUGAGGAAAUGGCUGUGGCCCUCUUGCGGUCGCACUAGUGUGGAAUUCUCGGGUGUCAAGG
B12: ENSMUSG00000028439.161|Fam219a (ssRNA)
RNA: GGGAGUUCUACAGUCCGACGAUCGCUUCGAUAUCCGCAUGCUAUUCCAGAAAGGCUCUUCAAGAGCAAGCUUAAGGAAAUACAGUGAGCCAAGUGGCUGUAUGAUAUGGUAUGGUAUGGUAUGGUAUGGUAUGGUAUGGUAUGCACAUGUGUGUGCAUGUGUGUGUGCCUGUGUGUGUGCGUGUGCGUGUGUGUAUGUGUGUGCGUGUGUGUGUGUGUGUGUUGUACCCGAGUGUGUGUUGAGCCUAUCUGUCCAGGGAACCAGAUUGGUGUCCGAGAUGAGGAAAUGGCUGUGGCCUGGGAACUCUUGCGGUCGCACUAGUGUGGAAUUCUCGGGUGUCAAGG
B13: ENSMUSG00000028439.159|Fam219a (ssRNA)
RNA: GGGAGUUCUACAGUCCGACGAUCGCUUCGAUAUCCGCAUGCUACAGGAGCCAGGCUUCCAGAAAGGCUCUUCAAGAGCAAGCUUAAGGAAAUACAGUGAGCCAAGUGGCUGUAUGAUAUGGUAUGGUAUGGUAUGGUAUGGUAUGGUAUGGUAUGCACAUGUGUGUGCAUGUGUGUGUGCCUGUGUGUGUGCGUGUGCGUGUGUGUAUGUGUGUGCGUGUGUGUGUGUGUGUGUUGUACCCGAGUGUGUGUUGAGCCUAUCUGUCCAGGGAACCAGAUUGGUGUCCGAGAUGAGGAAAUGGCUCUCUUGCGGUCGCACUAGUGUGGAAUUCUCGGGUGUCAAGG
B14: ENSMUSG00000028439.162|Fam219a (ssRNA)
RNA: GGGAGUUCUACAGUCCGACGAUCGCUUCGAUAUCCGCAUGCUAAAAGGCUCUUCAAGAGCAAGCUUAAGGAAAUACAGUGAGCCAAGUGGCUGUAUGAUAUGGUAUGGUAUGGUAUGGUAUGGUAUGGUAUGGUAUGCACAUGUGUGUGCAUGUGUGUGUGCCUGUGUGUGUGCGUGUGCGUGUGUGUAUGUGUGUGCGUGUGUGUGUGUGUGUGUUGUACCCGAGUGUGUGUUGAGCCUAUCUGUCCAGGGAACCAGAUUGGUGUCCGAGAUGAGGAAAUGGCUGUGGCCUGGGAAAUCAGUCUCUUGCGGUCGCACUAGUGUGGAAUUCUCGGGUGUCAAGG
B15: ENSMUSG00000028439.158|Fam219a (ssRNA)
RNA: GGGAGUUCUACAGUCCGACGAUCGCUUCGAUAUCCGCAUGCUAAAAGUCCAGGAGCCAGGCUUCCAGAAAGGCUCUUCAAGAGCAAGCUUAAGGAAAUACAGUGAGCCAAGUGGCUGUAUGAUAUGGUAUGGUAUGGUAUGGUAUGGUAUGGUAUGGUAUGCACAUGUGUGUGCAUGUGUGUGUGCCUGUGUGUGUGCGUGUGCGUGUGUGUAUGUGUGUGCGUGUGUGUGUGUGUGUGUUGUACCCGAGUGUGUGUUGAGCCUAUCUGUCCAGGGAACCAGAUUGGUGUCCGAGAUGAGGAACUCUUGCGGUCGCACUAGUGUGGAAUUCUCGGGUGUCAAGG

Over roughly 9,900 sequences, “r (bound/input frequency ratio)” has its median near 0.7; the highest 2% begin near 6.5. What follows is part of a selection rich in the highest values, with near analogues and random picks from the rest.

Chain of TDP-43 (Q13148 whole entry): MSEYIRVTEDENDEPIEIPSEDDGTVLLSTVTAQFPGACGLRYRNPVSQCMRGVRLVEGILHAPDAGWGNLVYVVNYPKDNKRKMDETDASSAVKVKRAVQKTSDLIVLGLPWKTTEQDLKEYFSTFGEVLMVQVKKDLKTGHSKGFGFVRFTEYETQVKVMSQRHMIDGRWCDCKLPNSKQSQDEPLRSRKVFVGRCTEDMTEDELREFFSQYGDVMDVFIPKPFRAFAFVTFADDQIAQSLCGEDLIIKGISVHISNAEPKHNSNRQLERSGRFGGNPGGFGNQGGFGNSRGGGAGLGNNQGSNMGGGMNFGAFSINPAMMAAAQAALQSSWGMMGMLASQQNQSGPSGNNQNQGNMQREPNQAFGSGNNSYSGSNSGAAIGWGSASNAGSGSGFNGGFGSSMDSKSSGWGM

The experiment addresses TDP-43 (Homo sapiens, UniProt Q13148 1-414). Briefly: RNA Bind-n-Seq with designed 260-mer pool; 25 mM Tris-HCl, 150 mM KCl, 3 mM MgCl2, BSA (printed 500 mg/mL), 20 units/mL SUPERase IN; pH not stated; 500 nM RNA pool, 1 h, 4 C; TDP-43 5, 50, 500 nM; high values mean tight binding. As to conditions: protein: recombinant; tags: SBP (GST cleaved off with PreScission; pGEX-GST-SBP). The method in brief: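 An in vitro-transcribed pool of 260-nt 3′ UTR oligos (500 nM) was incubated for 1 h at 4 °C with recombinant SBP-tagged TDP-43 at 5, 50 or 500 nM held on streptavidin beads. The buffer contained 25 mM Tris-HCl, 150 mM KCl, 3 mM MgCl2, BSA and SUPERase IN. Biotin-eluted bound RNA was sequenced, and binding, R, is each oligo's normalized read abundance in the bound sample over that in input.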
Turning to B1, the binding signal was 0.391 R (bound/input frequency ratio).

For the molecule B2, the binding signal is 0.299 R (bound/input frequency ratio).

Take B3: the binding signal is 2.02 R (bound/input frequency ratio).

With B4, the binding signal was 0.0202 R (bound/input frequency ratio).

Take B5: the binding signal is 0.353 R (bound/input frequency ratio).

On to B6, for which the binding signal was 0.378 R (bound/input frequency ratio).

On to B7, for which the binding signal was 0.687 R (bound/input frequency ratio).

For B8, the binding signal is 0.668 R (bound/input frequency ratio).

Consider B9, for which the binding signal is 0.881 R (bound/input frequency ratio).

Consider B10, for which the binding signal was 0.743 R (bound/input frequency ratio).

Consider B11, for which the binding signal was 6.51 R (bound/input frequency ratio).

Consider B12, for which the binding signal was 8.09 R (bound/input frequency ratio).

Consider B13, for which the binding signal was 7.39 R (bound/input frequency ratio).

As for B14, the binding signal was 8.11 R (bound/input frequency ratio).

On to B15, for which the binding signal is 6.13 R (bound/input frequency ratio).

The record behind these values is publication PMC12864922, “TDP-43 directly inhibits mRNA accumulation in neurites through modulation of mRNA stability”.
